# Pf growth 96h = Primary qHTS for delayed death inhibitors of the malarial parasite plastid, 96 hour incubation; P. falciparum luciferase reporter growth, 96 h; Potency, µM (highest dose often 28.7 µM), for the others: at the top dose activity change, negative = inhibition, most hits filed as inhibitors; 6.9% of 320,000 active; also: % is scaled to controls: 0 for no effect and ±100 for the full control effect
#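 Parasite growth measured via integrated firefly luciferase reporter in P. falciparum. Infected erythrocytes at 2% hematocrit, 0.05% parasitemia final were treated 96 hours at 37 C under 5% CO2, and luminescence was read.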
# RE007 growth inh = qHTS Assay for Inhibitors of the HIV-1 protein Vpr; AID 651644, 2012; Potency, µM (doses to about 92.2 µM), for the others: at the highest dose activity change, negative = less growth, actives largely listed as inhibitors; S. pombe RE007 Vpr strain, BacTiter-Glo ATP luminescence, 24 h; 0.21% of 360,000 active; active = well fitted falling curve with a large enough effect; inconclusive = small, poorly fitted or top-dose-only effect; inactive = no such curve, though single readings can be large or run the other way; also: % is scaled to controls: 0 for no effect and ±100 for the full control effect; nearly all actives have a fitted effect of over 50% in size
#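 Fission yeast strain RE007, carrying one chromosomally integrated HIV-1 vpr copy, was seeded at OD 0.01 in PMG+AL medium with 23 nL pinned compound. After 24 h at 30 °C and 99% humidity, viability was read by BacTiter-Glo luminescence.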
# SARS PLP yeast = qHTS of Yeast-based Assay for SARS-CoV PLP | AID 485353, 2010 | Potency, µM (top dose mostly 32.9 µM), for inactives: at the top dose activity, positive = growth rescue, usual class: activators | S. cerevisiae expressing SARS-CoV PLpro, growth rescue | 0.19% of 330,000 active; calls by dose curve; also: 0% is about no effect; nearly all actives have a fitted effect of over 55% in size
# Pf growth 48h = Primary qHTS for delayed death inhibitors of the malarial parasite plastid, 48 hour incubation | P. falciparum luciferase growth in erythrocytes, 48 h | Potency, µM (series often up to 28.7 µM), for inactives: top-dose activity change, negative = inhibition, hits mostly inhibitors | 5.9% of 310,000 active; also: % is scaled to controls: 0 for no effect and ±100 for the full control effect
#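 Luminescence readout; reporter = integrated firefly luciferase in P. falciparum. RBC culture at 2% hematocrit, 0.1% parasitemia final, 37 C/5% CO2; decreased signal taken as growth inhibition.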
# NS1 function inh = qHTS Assay for Inhibitors of Influenza NS1 Protein Function. 0.4% of 270,000 active. Potency, µM (series often up to 46.1 µM), for the others: at the highest dose activity, positive = more growth. AID 2326, 2010; calls by dose curve; also: actives are rising curves; nearly all actives have a fitted effect of over 50% in size
#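 S. cerevisiae expressing influenza A NS1, grown in glucose, washed, then diluted 1:100 into pH 6.0 -URA galactose medium with 23 nl compound. Growth recovery read as OD600; NS1-free strain serves as control.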
# An asterisk follows results filed as active; ? = inconclusive; / = no result given; ! = not confirmed by another sample; [ ] = remark or other dose. A selection: hits, their analogues and other compounds. The true share with any hit is near 9.5%. Unless noted, calls follow the shape of the dose curve; as a rule, active = well fitted inhibition curve with a large enough effect; inconclusive = small, poorly fitted or top-dose-only effect, or another doubt; inactive = no such curve, though single readings can be large or run the other way. Potency is read from the fitted curve at half-maximal effect.
SMILES,Pf growth 96h,RE007 growth inh,SARS PLP yeast,Pf growth 48h,NS1 function inh
O=C1c2ccccc2S(=O)(=O)N1Cc1cc(=O)n2ccsc2n1,13.1µM*,24.5%,?,?,-0.2%
CCn1c(=O)c2sccc2n2c(CCCC(=O)NCc3cccnc3)nnc12,13.1µM*,-16.9%,-0.4%,25.1%,7.3%
CC(C)C(C(=O)N1CCOCC1)N1C(=O)c2ccccc2C1=O (configuration not stated),10.4µM*,-18.4%,-0.2%,12.4%,-4.5%
COc1ccc(OC)c(N2C(=O)CCCC2=O)c1,34.7%,71.9%,2.6%,37.5%,-13.3%
Cc1cc(C)cc(N(C(=O)Cc2cccs2)C(C(=O)NC2CCCC2)c2ccc(C)o2)c1 (configuration not stated),?,11.8%,3.0%,?,3.0%
CC(NCC(=O)NC(=O)NCCC1=CCCCC1)c1ccc(S(N)(=O)=O)cc1 (configuration not stated),/,5.1%,/,/,/
CC(Sc1nn(-c2ccccc2)c(=S)s1)C(=O)NCC1CCCO1 (configuration not stated),13.1µM*,0.5%,/,9.28µM*,/
O=C(Cn1cc(Cl)c([N+](=O)[O-])n1)NCCC1=CCCCC1,?,10.6%,2.5%,9.4%,3.8%
CCn1cc(C(=O)O)c(=O)c2cc(F)c(N3CCNCC3)nc21,1.44µM*,1.3%[18.4 µM],/,3.61µM*,/
CCn1c(CNc2nc3ccccc3n2C(C)C)nc2ccccc21,11.7µM*,-11.2%,7.1%,?,0.4%
COC1OC2COC(c3ccccc3)OC2C2OC(c3ccccc3)OC12 (configuration not stated),/,11.2%,/,/,/
CC(C)(C)OC(=O)NCc1ccc(CNC(=O)c2nc[nH]c2C(=O)N2CCN(C(=O)OC(C)(C)C)CC2)cc1,?,-5.2%,-1.3%,?,/
CCN(CC)CCOc1ccc(Br)cc1,2.62µM*,3.2%,7.5%,3.6%,0.8%
Cc1nc([N+](=O)[O-])c(C(=O)OCc2cccc(Br)c2)n1C,7.38µM*,9.1%,-4.9%,2.3%,/
COc1cc(/C=N/NC(=O)c2ccncc2)ccc1OC(=O)c1cc(OC)c(OC)c(OC)c1,-2.6%,-8.2%,1.1%,-3.4%,2.7%
O=C(COC(=O)c1cc[n+]([O-])cc1)NC(=O)c1ccc(OC(F)F)cc1,/,-4.3%,1.2%,/,/
COc1ccc(CCN2C(=O)CSC2c2ccc(F)cc2)cc1 (configuration not stated),-29.5%,-6.2%,1.0%,-15.7%,-9.5%
COc1ccc(-n2c(C)cc(C(=O)COC(=O)c3cc(NC(=O)c4cccs4)c(OC)c(OC)c3)c2C)cc1,?,5.6%,5.1%,1.85µM*,15.7%
CCCCn1c(SC(C)C(=O)NCC2CCCO2)nc2cc(C(=O)OC)ccc2c1=O (configuration not stated),8.28µM*,-8.1%,-1.7%,5.86µM*,/
NS(=O)(=O)c1ccc(CNC(=S)NC2CC2)cc1,2.08µM*,3.3%,0.2%,28.5%,3.6%
O=C1c2ccccc2-n2c1nc1ccccc1c2=O,0.0037µM*,?,-13.4%,0.329µM*,-40.4%
Cc1ccc(O)c(C(=O)c2cnc3c(c2)COc2ccccc2-3)c1,?,6.4%,-51.1%,4.15µM*,-25.7%
COc1ccc2c(c1OC)CN1CCc3cc4c(cc3[C@H]1C2)OCO4,0.721µM*,?,-27.5%,3.7µM*,/
CC(=O)Nc1cc(-c2ccc(C(=O)N3CCOCC3)cc2)cn2c(-c3ccc(S(C)(=O)=O)cc3)cnc12,/,8.1%[18.4 µM],/,/,/
CCOc1cc(/C=N/Nc2nc(N3CCCC3)nc(N3CCCC3)n2)ccc1O,?,-7.3%,11.8%,?,19.0%
SMILES,Pf growth 96h,RE007 growth inh,SARS PLP yeast,Pf growth 48h,NS1 function inh
Cc1ccc(N2Cc3ccccc3C2=N)cc1[N+](=O)[O-],12.8%,65.4%,0.4%,-2.5%,/
COCCN(C(=O)Nc1ccccc1)C(C)c1cccnc1 (configuration not stated),5.22µM*,-8.0%,-2.0%,/,0.8%
CCN(CC)C(=O)CSc1nnc(-c2ccccn2)n1Cc1ccccc1,1.6%,4.8%,-0.2%,-15.2%,0.1%
Oc1ccc2ccccc2c1CN1CCN(c2ccccc2)CC1,?,6.3%,4.2%,8.28µM*,-46.8%
COc1ccc(S(=O)(=O)N2CCCN(Cc3cccc(F)c3)CC2)cc1,11.7µM*,-0.9%,?,18.5%,-6.4%
O=C(OC(C(=O)Nc1cccc(C(F)(F)F)c1)c1ccccc1)C1CCCCC1 (configuration not stated),6.57µM*,/,-27.3%,?,-10.9%
O=C(NCc1cccnc1)C1C2C=CC(C2)C1C(=O)Nc1cccc(C(F)(F)F)c1 (configuration not stated),/,-10.2%,/,/,/
O=C1CSC(c2cccnc2)N1Cc1ccc(Cl)cc1 (configuration not stated),19.6%,37.1%,-0.7%,-0.1%,-4.1%
CCOc1cc(CNc2ncnc3nc[nH]c23)ccc1OC,-11.1%,1.5%,5.1%,-1.5%,-32.7%
C=CCn1c(N)c(C(=O)OC(C)CC)c2nc3ccccc3nc21 (configuration not stated),/,-13.2%,-6.5%,10.4µM*,-20.4%
CC(C)CNC(=O)c1c(N)n(Cc2ccc3c(c2)OCO3)c2nc3ccccc3nc12,/,6.7%,-12.1%,6.57µM*,23.1%
O=c1c2ccccc2nc(-c2ccco2)n1-c1ccccc1,8.28µM*,-11.1%,-13.5%,?,-0.8%
Oc1c(I)cc(I)c2cccnc12,10.7µM*!,-29.5%,-74.2%,?,-48.4%
CC1CCN(C(=O)c2ccc3c(c2)OCCO3)CC1,/,52.1%,1.8%,-16.5%,4.0%
COc1ccccc1N1CCN(C(=O)C(C)N(c2ccc(C)cc2)S(C)(=O)=O)CC1 (configuration not stated),/,3.0%,1.6%,?,-36.0%
CN(C)CCn1c(=O)n(Cc2ccco2)c(=O)c2c3c(sc21)CCCCC3,7.38µM*,12.2%,1.6%,?,-1.3%

# High-throughput results: PubChem BioAssay, National Center for Advancing Translational Sciences (NCATS)
